# Measured values published in PubChem BioAssay (NCATS).
# Records with an inconclusive call do not appear. Values without a mark were called inactive. Active and inactive are the calls of the source. Calls follow the shape of the dose curve; as a rule, active = well fitted inhibition curve with a large enough effect; inconclusive = small, poorly fitted or top-dose-only effect; inactive = no such curve, though single readings can be large or run the other way.
# Assay: Counterscreen for APE1 Inhibitors: Fluorescent Dye Displacement Validation Assay (AID 1707)
# Details: fluorescent dye displacement from DNA; series mostly up to 57.1 µM; activity change, negative = inhibition: at the top concentration
# Excerpt: In order to distinguish true inhibitors of DNA-processing enzymes from promiscuous DNA-binding compounds among screening assay hits, we developed a homogeneous and miniaturized assay based on fluorescent dye displacement test as originally described by Tse and Boger (Accounts of Chemical Research (2004) 37: 61-69). The assay is based on the strong enhancement of fluorescence when Thiazole Orange (ThO) binds to double-stranded DNA: conversely, in the presence of a DNA-binding compound, Thiazole Orange is displaced from the DNA and its fluorescence is reduced.
# Buffer. 50 mM Tris-HCl (pH7.5) containing 50mM NaCl, 2 mM MgCl2, and 0.01% Tween-20.
# Buffer containing 250 nM ThO in columns 3 and 4 as negative control (no dsDNA).
# Reaction mixture: 250 nM ThO and 50 nM dsDNA at final concentration dispensed throughout the plate: in columns 1, 2, 5-48. Column 1 is neutral (100% activity).
# 5''TAMRA- TC ACC FTC GTA CGA CTC
# 3'' AG TGG GAG CAT GCT GAG
# where F denotes tetrahydrofuran.
# Control: Pintool transfer of control compound WB64 (W4761, Sigma-Aldrich) to column 2 of all assay plates as a two-fold 16-point dilution in duplicate (concentration range 5.75 uM - 0.175 nM).
# Four uL of reaction mixtures were dispensed to 1536-well Greiner black solid bottom plates. Compounds (23 nL) were transferred […] in order to measure the endpoint fluorescence using 480 nm excitation and 540 nm emission fluorescence protocol.
# Potency is read from the fitted curve at half-maximal effect.
SMILES,"activity change, negative = inhibition [%]",Potency
NC(CO)C(=O)NNCc1ccc(O)c(O)c1O (stereo not given),49.4,
NCCc1cnc[nH]1,2.43,
COc1ccc2[nH]cc(CCNC(C)=O)c2c1,3.65,
CC1COc2c(N3CCN(C)CC3)c(F)cc3c(=O)c(C(=O)O)cn1c23 (stereo not given),0.389,
CC(C)NCC(O)c1ccc(O)c(O)c1 (stereo not given),,inactive
O=C(Nc1ccc([N+](=O)[O-])cc1Cl)c1cc(Cl)ccc1O,,3.98 µM (active)
NC(=O)NO,2.88,
COc1ccc(C2CNC(=O)C2)cc1OC1CCCC1 (stereo not given),-0.463,
COc1nc(C)nc(Cl)c1NC1=NCCN1,1.38,
Cc1cc(C(C)(C)C)c(O)c(C)c1CC1=NCCN1,1.11,
O=C1N(c2ccccc2)c2ccccc2C1(Cc1ccncc1)Cc1ccncc1,-0.911,
Cn1c(=O)c2c(ncn2C)n(C)c1=O,0.154,
NCCS(=O)(=O)O,0.621,
Cn1cnc2c1c(=O)[nH]c(=O)n2C,0.19,
CNCCCC12CCC(c3ccccc31)c1ccccc12,-3.1,
CCOC(=O)c1ncn2c1CN(C)C(=O)c1cc(F)ccc1-2,-0.553,
Nc1ccn([C@H]2CC[C@@H](CO)O2)c(=O)n1,1.55,
CCC1(C)CC(=O)NC1=O (stereo not given),1.49,
C[C@](N)(Cc1ccc(O)c(O)c1)C(=O)O,5.76,
Nc1c2c(nc3ccccc13)CCCC2,-1.92,

SMILES,"activity change, negative = inhibition [%]",Potency
Cc1cn([C@H]2C=C[C@@H](CO)O2)c(=O)[nH]c1=O,-1.12,
CN1CCN(C2=Nc3cc(Cl)ccc3Nc3ccccc32)CC1,2.1,
CN(C)c1nc(N(C)C)nc(N(C)C)n1,0.275,
CC[N+](CC)(CC)CCOc1cccc(OCC[N+](CC)(CC)CC)c1OCC[N+](CC)(CC)CC,2.74,
CN(C)CCOC(c1ccccc1)c1ccccc1,2.29,
COC(=O)Nc1nc2ccc(C(=O)c3cccs3)cc2[nH]1,29.6,
CCOC(=O)C(C)(C)Oc1ccc(Cl)cc1,-0.907,
CN1C(C(=O)Nc2ccccn2)=C(O)c2ccccc2S1(=O)=O,1.88,
Cc1cc(C(C)(C)C)cc(C)c1CC1=NCCN1,2.15,
NS(=O)(=O)c1cc2c(cc1Cl)NCNS2(=O)=O,2.41,
Clc1ccc(C(c2ccccc2Cl)C(Cl)Cl)cc1 (stereo not given),-2.38,
CN1CCC(=C2c3ccccc3CC(=O)c3sccc32)CC1,-0.283,
O=C(C1CCCCC1)N1CC(=O)N2CCc3ccccc3C2C1 (stereo not given),1.5,
Fc1ccc([C@@H]2CCNC[C@H]2COc2ccc3c(c2)OCO3)cc1,-1.16,
CN(C)CCC=C1c2ccccc2C=Cc2ccccc21,2.05,
COc1cc2c(c(OC)c1OC)-c1ccc(OC)c(=O)cc1[C@@H](NC(C)=O)CC2,-0.87,
NC12CC3CC(CC(C3)C1)C2,213,
Nc1nnc(-c2cccc(Cl)c2Cl)c(N)n1,-0.342,
Cc1cnc(C(=O)NCCc2ccc(S(=O)(=O)NC(=O)NC3CCCCC3)cc2)cn1,-3.01,
COc1ccc(CCN(C)CCCC(C#N)(c2ccc(OC)c(OC)c2)C(C)C)cc1OC (stereo not given),-0.479,
